# Bioassay records deposited in PubChem BioAssay by Broad Institute.
# Sampled rows, rich in hits. Any-hit rate of the full collection: about 2.2%.
# PvdQ acylase: blocks Pseudomonas aeruginosa PvdQ acylase activity; actives 0.063% (n = 340,000); purified PvdQ acylase, fluorescence plate reader; inhibition, % at 10 µM; AID 488965; in the data active means inhibition above about 30%, passing the limit was not always enough
# C2C12 statin: suppression of simvastatin myotoxicity; C2C12 myotubes + simvastatin, ATP luminescence, 48 h; scaled: DMSO 0, geranylgeraniol control 100; rescue of ATP level, % at 7.49 µM; actives 0.78% (n = 330,000); AID 602340;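 active means mean ATP rescue above about 67%, or every replicate alone reaching that limit, limit read from the data, passing the limit was not always enough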;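 further: myotubes were challenged with 10 µM simvastatin during compound exposure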
# miR122 inh: blocks miR-122 activity in Huh7 sensor cells; Huh7 miR-122 Renilla luciferase sensor, 48 h; neutral wells = 0, positive control = 100; activation (reporter increase), % at 12.5 µM; actives 0.3% (n = 340,000); AID 602342;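 active means mean replicate activation score at least 90 and every replicate individually at or above 90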;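 further: higher luciferase means less miR-122 activity so hits act as miR-122 inhibitors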
# DENV2 CPE: protects cells from dengue virus 2 cytopathic effect; DENV2-infected cells, cytopathic effect rescue, plate reader; CPE inhibition, % at 9.99 µM; actives 1.7% (n = 350,000); in the data active means CPE inhibition above about 20%, passing the limit was not always enough; tested in BHK-21 cells
# PGC1a acetyl inh: lowers PGC1a acetylation signal in U2OS cells. AlphaScreen anti-acetyl-lysine; with virally co-expressed GCN5 acetyltransferase. inhibition, % at 15.6 µM. actives 0.17% (n = 350,000). AID 651687;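 active means every replicate shows inhibition of at least 40%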
# Hits are given with their value; – = inactive; ? = inconclusive; · = not tested or not shown; [ ] = remark or other dose.
SMILES,PvdQ acylase,C2C12 statin,miR122 inh,DENV2 CPE,PGC1a acetyl inh
Cc1cc(Br)c(OCc2ccc(C(=O)N/N=C3\CC(=O)CC(C)(C)C3)cc2)c(Br)c1,–,·,·,76.4,·
C[C@@H]1CN([C@@H](C)CO)C(=O)c2cccc(NC(=O)c3nc4ccccc4s3)c2O[C@H]1CN(C)S(=O)(=O)c1ccccc1,·,–,–,–,–
O=C(CN1C(=O)C2C3CC(C(Br)C3Br)C2C1=O)OCC(=O)c1cccc([N+](=O)[O-])c1 (centres undefined),–,–,–,–,76
O=C(NCCc1c[nH]c2ccccc12)/C(=C\c1cccnc1)NC(=O)c1ccccc1Br,–,–,·,41.5,–
O=C1C=CC(O)C2(CO)OC12 (centres undefined),·,–,–,25.2,·
CCOC(=O)N1CCN(c2ccccc2O)CC1,–,124,–,·,–
CC(C)C[C@@H](CO)N(Cc1ccccc1)S(=O)(=O)N(Cc1ccccc1)[C@H](CO)CC(C)C,–,126.3,–,·,–
O=C(NNC(=S)NC(=O)c1ccccc1Cl)c1cccc([N+](=O)[O-])c1,–,–,–,–,–
C[C@@H]1CN([C@H](C)CO)C(=O)Cc2cc(NC(=O)CCC(F)(F)F)ccc2O[C@@H]1CN(C)Cc1ccc(C(=O)Nc2ccccc2N)cc1,·,–,–,38,–
CCCNC(=O)N(C)C[C@@H]1Oc2cc(C#C[C@H](C)O)ccc2S(=O)(=O)N([C@H](C)CO)C[C@H]1C,·,–,–,–,–
NC12CC3CC(C1)CC(CO)(C3)O2,–,111,–,·,–
C[C@@H]1CN([C@H](C)CO)C(=O)c2cc(NC(=O)Cc3cn(C)c4ccccc34)ccc2O[C@@H]1CN(C)Cc1ccc(Oc2ccccc2)cc1,·,·,–,?,–
CO[C@@H]1CN(C)C(=O)c2ccc(NS(=O)(=O)c3cccc(F)c3)cc2OC[C@@H](C)NC[C@@H]1C,·,·,·,71,–
COc1ccc(-c2cc(C(=O)N3CCN(S(=O)(=O)c4ccccc4)CC3)[nH]n2)cc1,–,–,–,–,–
CCS(=O)(=O)N1[C@H](C#N)[C@@H](c2ccc(C3=CCCCC3)cc2)[C@H]1CO,·,·,·,–,–
C[C@H](CO)N1C[C@H](C)[C@@H](CN(C)C(=O)Nc2ccc(F)cc2)Oc2c(NS(=O)(=O)c3ccccc3)cccc2C1=O,·,–,128[16.7 µM],–,–
Cc1ccc(S(=O)(=O)N2CCN(S(C)(=O)=O)C2c2ccccc2)cc1 (centres undefined),–,–,–,·,–
Cc1noc(C)c1NC(=O)Nc1ccc2c(c1)C(=O)N([C@H](C)CO)C[C@@H](C)[C@@H](CN(C)Cc1ccc(C(=O)O)cc1)OCCCC[C@@H](C)O2,·,–,–,?,–
O=C(O)CSc1ccn(Cc2ccccc2)c1,·,–,–,50.7,–
C[C@H](CO)N1C[C@H](C)[C@@H](CN(C)C(=O)Nc2ccc(C(F)(F)F)cc2)OCCCC[C@H](C)Oc2ccc(NS(=O)(=O)c3cccs3)cc2C1=O,·,–,–,93.6,–
C[C@@H]1CN([C@@H](C)CO)C(=O)c2cc(-c3cccnc3)cnc2O[C@@H]1CN(C)C(=O)c1cccc(F)c1,·,–,–,–,–
O=C(N[C@@H]1CC[C@H](CCn2cc(C3(O)CCCC3)nn2)O[C@H]1CO)C1CCCCC1,·,–,·,–,–
CCCNC(=O)N1CC2(C1)CN(C(=O)CC)[C@@H](CO)c1c2c2ccc(OC)cc2n1C,·,·,·,–,–
C[C@@H](NC(=O)C[C@H]1CC[C@H]2[C@@H](COC[C@H](O)CN2C(=O)Nc2ccccc2)O1)c1ccccc1,·,–,–,50,–
CC(C)C(NC(=O)c1ccc(C(C)(C)C)cc1)C(=O)NCc1ccccn1 (centres undefined),–,–,·,–,·
SMILES,PvdQ acylase,C2C12 statin,miR122 inh,DENV2 CPE,PGC1a acetyl inh
C[C@H]1CN([C@@H](C)CO)C(=O)c2cccc(NC(=O)c3ccncc3)c2O[C@@H]1CN(C)C(=O)Nc1ccccc1,·,–,–,?,–
Cc1noc(C)c1NC(=O)Nc1cccc2c1O[C@@H](CN(C)Cc1ccc(-c3ccccc3)cc1)[C@H](C)CN([C@H](C)CO)C2=O,·,?,–,39,–
CO[C@@H]1CN(C)C(=O)c2ccc(NC(=O)C3CCC3)cc2OC[C@@H](C)N(C(=O)NC(C)C)C[C@@H]1C,·,–,–,–,–
C[C@H]1CN([C@@H](C)CO)S(=O)(=O)c2ccc(C#CC3CC3)cc2O[C@H]1CN(C)Cc1cncnc1,·,–,–,·,–
O=C(Cn1c(=O)[nH]n(-c2ccccc2)c1=O)N1CCCc2ccccc21,–,86.0,–,·,–
c1ccc(CCN2CCN=C2Nc2ccccc2)cc1,–,–,–,–,–
